The source of these data is PubChem BioAssay (Tox21).

Values without a mark were called inactive. Inconclusive results are not listed. Activity calls are given as the source filed them. Unless noted, calls follow the shape of the dose curve; as a rule, active = well fitted curve in the direction sought with a large enough effect in the repeat runs; inconclusive = weak or mixed curves; inactive = no such curve, though single readings can be large; an effect the other way counts as inactive or inconclusive.

In assay [1] the target is Progesterone receptor (Homo sapiens) (UniProt P06401). The assay can be described thus: qHTS assay to identify small molecule agonists of the progesterone receptor (PR) signaling pathway (AID 1346784; calls by dose curve; also: nearly all actives have a fitted effect of over 30% in size). Summed up:
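Beta-lactamase reporter read-out: after 16 hr compound treatment at 37C and a further 2 hr at room temperature with LiveBLAzer B/G FRET substrate, fluorescence was measured in PR-UAS-bla HEK 293T cells grown in 2% charcoal-stripped serum.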

Assay [2] is described as follows: qHTS assay to identify small molecule antagonists of the TGF-beta/Smad signaling pathway - cell viability counter screen (AID 1346824). Also: nearly all actives have a fitted effect of over 50% in size. Also: potency is read from the fitted curve at half-maximal effect. In a few lines:
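SBE-bla HEK 293T cells were plated overnight at 37 C, then given compounds in DMSO plus TGF-beta1 (added as 0.25 ng/mL solution) for 5 hr. After the bla read, CellTiter-Glo was added to the same wells and luminescence read after 30 min at room temperature.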

Assay [3] in a line: qHTS assay to identify small molecule agonists of the TGF-beta/Smad signaling pathway - cell viability counter screen (AID 1346829). Also: nearly all actives have a fitted effect of over 45% in size. Also: potency is read from the fitted curve at half-maximal effect. As to activity change, negative = cytotoxicity: top concentration of the series differs between compounds. Summed up:
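Tox21 qHTS format: SBE-bla HEK 293T cells treated with DMSO-dissolved compounds for 5 hr; CellTiter-Glo luminescence after 30 min at room temperature.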

Assay [4] is described as follows: qHTS assay to identify small molecule agonists of the TGF-beta/Smad signaling pathway (AID 1346859; active = well fitted activation curve with a large enough effect in the signal ratio in the repeat runs, not every such curve was filed as active; the % refers to the signal ratio; also: series mostly up to about 77 µM). In a few lines:
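SBE-bla HEK 293T, 4,000 cells/well, plated o/n; cpd in DMSO, 5 hr, 37 C/5% CO2; B/G FRET substrate 2 hr RT; ex 405, em 460/530 nm.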
Background: Quantitative high-throughput screening tests each substance at several concentrations.

A short description of assay [5]: Caspase-3/7 induction in HepG2 cells by small molecules, qHTS assay (AID 1346978). Also: nearly all actives have a fitted effect of over 15% in size. Summed up:
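Wild-type HepG2 cells (2,000/well) were settled 5 h at 37 C, 5% CO2, then exposed to compounds in DMSO for 17 h. Caspase-3/7 activity was read by luminescence 30 min after adding Caspase-Glo 3/7 reagent at room temperature.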

Assay [6] is described as follows: Caspase-3/7 induction in CHO-K1 cells by small molecules, qHTS assay (AID 1346980). Also: nearly all actives have a fitted effect of over 15% in size. Summed up:
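Wild-type cells were seeded at 1,500 per well and settled 5 hr at 37 C, 5% CO2, then exposed to DMSO-dissolved compounds for 17 hr. Caspase-Glo 3/7 reagent was added, and luminescence was read after 30min at room temperature.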

The target in assay [7] is Nuclear receptor subfamily 1 group I member 2 (Homo sapiens) (UniProt O75469). As to the kind of experiment: Human pregnane X receptor (PXR) small molecule agonists, qHTS assay (AID 1346982). Also: nearly all actives have a fitted effect of over 35% in size. Also: potency is read from the fitted curve at half-maximal effect. In a few lines: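 After plating in 5% charcoal-stripped FBS and a 5 hr rest, PXR-Luc HepG2 cells received compounds in DMSO. Following 24 hr at 37 C, ONE-Glo was added and light output read.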
Sequence of Nuclear receptor subfamily 1 group I member 2 (Homo sapiens) (O75469 whole entry, looked up): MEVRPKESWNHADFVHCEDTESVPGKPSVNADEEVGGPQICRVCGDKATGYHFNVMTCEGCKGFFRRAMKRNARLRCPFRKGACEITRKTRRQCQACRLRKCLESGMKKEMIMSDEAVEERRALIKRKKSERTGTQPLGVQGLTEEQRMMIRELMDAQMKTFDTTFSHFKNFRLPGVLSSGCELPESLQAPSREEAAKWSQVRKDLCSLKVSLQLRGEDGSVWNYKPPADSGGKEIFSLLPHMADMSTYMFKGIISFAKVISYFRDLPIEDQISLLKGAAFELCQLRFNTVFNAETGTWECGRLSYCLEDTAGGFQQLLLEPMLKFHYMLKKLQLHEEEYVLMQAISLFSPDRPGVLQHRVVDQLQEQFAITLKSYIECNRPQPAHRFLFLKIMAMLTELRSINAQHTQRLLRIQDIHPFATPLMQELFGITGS

Assay [8] deals with Nuclear receptor subfamily 1 group I member 2 (Rattus norvegicus) (UniProt Q9R1A7). The assay can be described thus: Rat pregnane X receptor (rPXR) activation by small molecules, qHTS assay (AID 1346983). Also: nearly all actives have a fitted effect of over 20% in size. To be noted: rPXR luciferase reporter cells, One-Glo luminescence, 24 h; max activation: active compounds read high. In a few lines: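 Cell-based rPXR luciferase reporter assay, 2,000 cells per well, rested 5hr at 37 C before compound addition in DMSO, then 24 hr at 37 C. One-Glo reagent was added and luminescence read after 30 min at room temperature.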
Sequence of Nuclear receptor subfamily 1 group I member 2 (Rattus norvegicus) (Q9R1A7 whole entry, looked up): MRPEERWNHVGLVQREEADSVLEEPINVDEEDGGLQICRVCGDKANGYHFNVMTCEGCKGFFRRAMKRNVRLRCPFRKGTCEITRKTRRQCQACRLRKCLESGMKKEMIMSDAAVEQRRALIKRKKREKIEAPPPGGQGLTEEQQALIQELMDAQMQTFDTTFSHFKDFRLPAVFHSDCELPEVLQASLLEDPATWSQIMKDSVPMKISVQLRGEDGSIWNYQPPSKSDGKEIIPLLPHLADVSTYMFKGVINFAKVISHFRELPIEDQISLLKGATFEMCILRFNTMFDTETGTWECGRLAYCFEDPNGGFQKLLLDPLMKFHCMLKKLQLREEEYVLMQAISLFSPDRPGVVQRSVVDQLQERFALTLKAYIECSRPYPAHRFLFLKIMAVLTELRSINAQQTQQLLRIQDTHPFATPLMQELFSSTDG

The target of assay [9] is Nuclear receptor subfamily 1 group I member 2 (Homo sapiens) (UniProt O75469). As to the kind of experiment: CYP3A4 induction through human pregnane X receptor (PXR) by small molecules, qHTS assay (AID 1346984). Also: nearly all actives have a fitted effect of over 40% in size. Summed up:
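Human PXR activation is tracked via CYP3A4 promoter-luciferase in DPX-2 (HepG2) cells. Compounds treat cells for 24hr at 37C, and luminescence is read after One-Glo.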

In assay [10] the target is Cytochrome P450 2D6 (Homo sapiens) (UniProt P10635). The assay can be described thus: Cytochrome P450 Family 2 Subfamily D Member 6 (CYP2D6) small molecule antagonists: luciferase reporter qHTS assay (AID 1671196). Also: nearly all actives have a fitted effect of over 50% in size. Also: potency is read from the fitted curve at half-maximal effect. As to activity change, negative = inhibition: series mostly up to about 120 µM. In a few lines: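 Quantitative HTS of Tox21 chemicals against CYP2D6 using a luminescent proluciferin substrate. After NADPH addition, 1 h room-temperature reaction; luminescence recorded 20 min post detection reagent.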
Sequence of Cytochrome P450 2D6 (Homo sapiens) (P10635 whole entry, looked up): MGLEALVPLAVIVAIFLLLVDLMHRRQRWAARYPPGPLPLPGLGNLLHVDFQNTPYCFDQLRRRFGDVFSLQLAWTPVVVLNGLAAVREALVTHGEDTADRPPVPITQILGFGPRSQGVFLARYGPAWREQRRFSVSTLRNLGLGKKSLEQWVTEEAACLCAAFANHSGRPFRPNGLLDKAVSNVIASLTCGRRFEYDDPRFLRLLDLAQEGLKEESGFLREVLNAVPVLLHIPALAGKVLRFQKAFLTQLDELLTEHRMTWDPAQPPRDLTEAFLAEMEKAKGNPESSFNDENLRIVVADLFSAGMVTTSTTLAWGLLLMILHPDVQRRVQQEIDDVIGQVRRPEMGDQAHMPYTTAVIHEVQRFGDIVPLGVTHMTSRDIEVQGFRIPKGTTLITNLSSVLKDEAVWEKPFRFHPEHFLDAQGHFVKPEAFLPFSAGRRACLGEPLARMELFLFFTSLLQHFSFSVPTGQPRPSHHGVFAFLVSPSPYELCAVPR

Assay [11] concerns the target Thyrotropin-releasing hormone receptor (Homo sapiens) (UniProt P34981). The assay can be described thus: qHTS assay to identify small molecule antagonists of the thyrotropin-releasing hormone receptor (TRHR) signaling pathway (AID 1346877; active = well fitted inhibition curve with a large enough effect in the repeat runs, not every such curve was filed as active; also: series mostly up to about 51 µM). Summed up: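 Human TRHR in HEK293 cells; inhibition of the intracellular calcium rise triggered by 1 nM TRH was followed by fluorescence over 3 min. Compounds were run at 15 concentrations, three replicates each.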

Assay [12] shares this target. The assay can be described thus: qHTS assay to identify small molecule agonists of the thyrotropin-releasing hormone receptor (TRHR) signaling pathway (AID 1346891; calls by dose curve; also: series mostly up to about 58 µM). Summed up:
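Intracellular calcium rise, read as fluorescence every second for 3 min, served as the agonist signal in dye-loaded HEK293 cells expressing TRHR; each compound ran at 15 concentrations in triplicate.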

Assay [13] in a line: Human pregnane X receptor (PXR) small molecule agonists, qHTS cell viability counter screen (AID 1346977). Also: nearly all actives have a fitted effect of over 50% in size. Also: potency is read from the fitted curve at half-maximal effect. In a few lines: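 PXR-Luc HepG2, 2,000 cells/well, 5% charcoal-stripped FBS; 5hr settle; cpd 24hr, 37C/5% CO2; CellTiter-Fluor at 23hr, read 1hr later (fluorescence).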
Assay [14] in a line: Caspase-3/7 induction in HepG2 cells by small molecules, qHTS cell viability counter screen (AID 1346981). Also: nearly all actives have a fitted effect of over 30% in size. Also: potency is read from the fitted curve at half-maximal effect. As to activity change, negative = cytotoxicity: series mostly up to about 92 µM. In a few lines: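 The parent HepG2 line is plated at 2,000 cells per well and rested 5 hr before compound pinning from DMSO stocks. Following a 16-hr treatment at 37 C, a fluorogenic live-cell substrate (CellTiter-Fluor) reports viability after 1 hr.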
Assay [15] in a line: qHTS assay to identify small molecule antagonists of the progesterone receptor (PR) signaling pathway - cell viability counter screen (AID 1346798). Also: nearly all actives have a fitted effect of over 50% in size. Also: potency is read from the fitted curve at half-maximal effect.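 As to activity change, negative = cytotoxicity: HEK293T PR-UAS-bla cells stimulated with the agonist R5020; series mostly up to about 92 µM.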 Summed up:
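HEK293T PR-UAS-bla, 2% charcoal-stripped FBS; 4 hr pre-plate; cpd + R5020, 16 h 37C; LiveBLAzer read first; then CellTiter-Glo 30 min RT, luminescence.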

Assay [16] is described as follows: qHTS assay to identify small molecule agonists of the progesterone receptor (PR) signaling pathway - cell viability counter screen (AID 1346799; calls by dose curve; also: nearly all actives have a fitted effect of over 45% in size; also: potency is read from the fitted curve at half-maximal effect). In a few lines: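 Luminescence from CellTiter-Glo, added after the beta-lactamase FRET read in the same wells, gave cytotoxicity in PR-UAS-bla HEK293T cells treated with compounds for 16 hr at 37C.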
The target in assay [17] is Cytochrome P450 2C19 (Homo sapiens) (UniProt P33261). The assay can be described thus: Cytochrome P450 Family 2 Subfamily C Member 19 (CYP2C19) small molecule antagonists: luciferase reporter qHTS assay (AID 1671197). Also: nearly all actives have a fitted effect of over 65% in size. Also: potency is read from the fitted curve at half-maximal effect. As to activity change, negative = inhibition: series mostly up to about 120 µM. In a few lines: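 Relative luminescence units recorded 20 min after the detection reagent stopped a 1 h, 37C CYP2C19 reaction on proluciferin substrate, which was started by NADPH regeneration following 10 min room-temperature compound preincubation; ketoconazole positive control.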
Sequence of Cytochrome P450 2C19 (Homo sapiens) (P33261 whole entry, looked up): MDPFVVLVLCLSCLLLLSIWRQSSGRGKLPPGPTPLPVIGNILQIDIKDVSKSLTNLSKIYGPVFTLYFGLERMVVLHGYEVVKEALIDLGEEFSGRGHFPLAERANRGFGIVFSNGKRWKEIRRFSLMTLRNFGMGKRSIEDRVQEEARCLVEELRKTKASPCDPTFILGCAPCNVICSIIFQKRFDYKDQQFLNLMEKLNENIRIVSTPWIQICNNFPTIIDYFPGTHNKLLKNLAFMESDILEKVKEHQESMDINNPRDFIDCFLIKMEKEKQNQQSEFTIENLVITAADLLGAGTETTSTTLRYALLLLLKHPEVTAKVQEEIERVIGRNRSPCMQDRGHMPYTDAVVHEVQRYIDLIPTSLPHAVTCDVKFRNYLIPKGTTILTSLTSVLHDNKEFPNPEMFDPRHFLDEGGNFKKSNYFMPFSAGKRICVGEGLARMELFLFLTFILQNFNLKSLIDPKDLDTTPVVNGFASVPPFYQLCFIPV
Background: In a reporter assay the amount or activity of a reporter protein is the signal.

The target in assay [18] is Progesterone receptor (Homo sapiens) (UniProt P06401). The assay can be described thus: qHTS assay to identify small molecule antagonists of the progesterone receptor (PR) signaling pathway (AID 1346795; active = well fitted inhibition curve with a large enough effect in the signal ratio in the repeat runs, not every such curve was filed as active; the % refers to the signal ratio; also: potency is read from the fitted curve at half-maximal effect). Summed up: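 Read-out is fluorescence from the LiveBLAzer B/G FRET substrate, cleaved by a UAS-controlled beta-lactamase in PR-UAS-bla HEK293T cells after 16 hr exposure to compound plus 1 nM promegestone (final), followed by 2 hr at room temperature.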
Sequence of Progesterone receptor (Homo sapiens) (P06401 whole entry, looked up): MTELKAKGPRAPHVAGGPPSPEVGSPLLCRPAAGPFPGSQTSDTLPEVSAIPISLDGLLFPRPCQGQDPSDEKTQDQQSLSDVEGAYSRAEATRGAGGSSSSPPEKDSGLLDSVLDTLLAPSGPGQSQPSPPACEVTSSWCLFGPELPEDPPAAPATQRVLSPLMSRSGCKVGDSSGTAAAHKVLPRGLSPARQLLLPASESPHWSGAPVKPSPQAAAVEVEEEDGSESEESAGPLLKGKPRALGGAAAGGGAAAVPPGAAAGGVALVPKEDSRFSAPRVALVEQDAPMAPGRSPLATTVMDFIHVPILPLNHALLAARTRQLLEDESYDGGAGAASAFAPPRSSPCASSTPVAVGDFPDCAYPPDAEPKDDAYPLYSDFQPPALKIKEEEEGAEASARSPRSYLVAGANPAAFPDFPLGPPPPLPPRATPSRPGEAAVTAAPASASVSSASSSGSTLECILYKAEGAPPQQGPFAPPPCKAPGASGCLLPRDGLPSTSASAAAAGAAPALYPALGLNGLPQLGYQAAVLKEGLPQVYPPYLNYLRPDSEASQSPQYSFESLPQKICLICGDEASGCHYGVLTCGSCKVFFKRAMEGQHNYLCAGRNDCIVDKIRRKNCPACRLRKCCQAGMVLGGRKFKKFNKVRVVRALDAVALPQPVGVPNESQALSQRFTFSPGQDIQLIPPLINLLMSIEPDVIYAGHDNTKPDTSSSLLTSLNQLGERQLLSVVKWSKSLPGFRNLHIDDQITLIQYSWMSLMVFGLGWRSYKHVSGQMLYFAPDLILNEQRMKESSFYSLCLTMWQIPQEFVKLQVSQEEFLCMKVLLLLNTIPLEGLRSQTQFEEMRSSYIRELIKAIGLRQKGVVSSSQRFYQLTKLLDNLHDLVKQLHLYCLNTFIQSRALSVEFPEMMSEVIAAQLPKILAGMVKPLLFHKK

Assay [19] can be described thus: Caspase-3/7 induction in CHO-K1 cells by small molecules, qHTS cell viability counter screen (AID 1346979). Also: nearly all actives have a fitted effect of over 35% in size. Also: potency is read from the fitted curve at half-maximal effect. Summed up:
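Cells (CHO-K1, wild type) are plated at 1,500 per well and incubated 5hr. Test compounds in DMSO are then pinned in, followed by 16hr at 37C and 5% CO2. Viability is read by CellTiter-Fluor fluorescence after 1hr.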
% is scaled to controls: 0 for no effect and ±100 for the full control effect.

Sequence of Thyrotropin-releasing hormone receptor (Homo sapiens) (P34981 whole entry, looked up): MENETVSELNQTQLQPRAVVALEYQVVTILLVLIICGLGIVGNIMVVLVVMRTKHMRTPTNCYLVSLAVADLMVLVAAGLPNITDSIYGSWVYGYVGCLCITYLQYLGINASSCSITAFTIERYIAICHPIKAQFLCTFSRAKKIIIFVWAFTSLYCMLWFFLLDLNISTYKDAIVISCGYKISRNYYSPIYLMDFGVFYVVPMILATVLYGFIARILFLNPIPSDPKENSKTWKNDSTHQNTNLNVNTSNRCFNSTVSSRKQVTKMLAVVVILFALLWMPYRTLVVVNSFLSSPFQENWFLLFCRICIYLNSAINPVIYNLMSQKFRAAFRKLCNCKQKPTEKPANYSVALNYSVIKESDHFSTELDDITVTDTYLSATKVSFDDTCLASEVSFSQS

Take `CCCCOc1ccc(CC(=O)NO)cc1`: the outcome in assay [1], in assay [4] and in [5] was inactive. The Potency entry in assay [2], in assay [3], in [6], in [7] and in [9] was “inactive” each time. Moreover, the max activation in assay [8] was -0.916%. Also, the Potency in [10] is 15.5 µM (active).

Regarding `CCOC(=O)C1=C(C)NC(C)=C(C(=O)OC)C1c1cccc([N+](=O)[O-])c1` (centres undefined), the compound was called inactive in assay [1], in assay [4], in assay [11] and in assay [5]. Moreover, the Potency entry in assay [3], in [12], in assay [13], in assay [6], in assay [14] and in [10] was “inactive” throughout.

On to `NC(N)=NN=C(/C=C/c1ccc([N+](=O)[O-])o1)/C=C/c1ccc([N+](=O)[O-])o1`, for which the Potency in [15] was 23.7 µM (active); in assay [16] it was 23.7 µM (active); in assay [2], 23.9 µM (active); in [3] it was 21.3 µM (active); in assay [13] it was 6.68 µM (active); in assay [14], 8.41 µM (active). Also, the Potency in assay [7] is 2.66 µM (active); in [10] it was 15.5 µM (active); in assay [17], 3.89 µM (active). The outcome in assay [4] and in assay [11] was inactive. In addition, the Potency result in assay [12] and in assay [9] was “inactive” in each case. Besides, in assay [8], the max activation was -21.7%.

Regarding `CC(C)c1ccc2c(C(C)C)cc(C(C)C)c(S(=O)(=O)O)c2c1`, the Potency entry in assay [18], in [15], in assay [16], in [2], in [3] and in assay [12] was “inactive” throughout. The Potency entry in [13], in assay [19], in assay [6], in assay [14] and in assay [10] was “inactive” throughout. In addition, the outcome in assay [4], in [11] and in [5] was inactive. The Potency in assay [7] is 25.2 µM (active).

Turning to `O=C(C(=O)c1ccc(Br)cc1)c1ccc(Br)cc1`, the activity change, negative = cytotoxicity in [16] was 14.5% [at 19 µM]; in assay [3], 0.5% [at 15.8 µM]; in [13] it was -1.5% [at 19 µM]; in assay [19], 1.57% [at 19 µM]; in assay [14], 2.21% [at 19 µM]. In addition, the viability change, negative = cytotoxic in assay [2] was 7.81% [at 15.8 µM]. For the same compound, the activation in assay [4] is 2.2% [at 15.8 µM]; in [7] it was 1.54% [at 19 µM]. In addition, the activity, negative = inhibition in assay [11] was -2.27% [at 10.5 µM]. Further, the caspase activation in [5] was -0.0549% [at 19 µM]. Moreover, the caspase-3/7 activation in assay [6] is 0.394% [at 19 µM]. In assay [10], the activity change, negative = inhibition was 1.74% [at 23.6 µM].

On to `CC(=O)[C@@]1(O)CC[C@H]2[C@@H]3C[C@H](C)C4=CC(=O)CC[C@]4(C)[C@H]3CC[C@@]21C`, for which the Potency result in assay [15], in [2], in assay [3], in assay [13], in assay [6] and in assay [14] was “inactive” throughout. For the same compound, the outcome in [4] and in assay [5] was inactive. Moreover, the Potency in assay [10] is 34.7 µM (active); in assay [17], 1.95 µM (active).

Take `O=[N+]([O-])c1cc[n+]([O-])cc1`: the Potency entry in [15], in assay [3], in [12], in assay [6] and in [7] was “inactive” throughout. Further, the outcome in [4], in [11] and in assay [5] was inactive. Moreover, the Potency in assay [13] is 54.5 µM (active); in assay [19] it was 38.6 µM (active); in assay [10], 35.6 µM (active); in [17] it was 35.6 µM (active).

Consider `O=C1Nc2cc(Cl)ccc2Oc2ccccc21`, for which the compound was classed as inactive in [1], in assay [4], in assay [11] and in assay [5]. For the same compound, the Potency entry in [2], in [3], in assay [12], in assay [19], in assay [6] and in assay [7] was “inactive” in each case. Further, the Potency result in assay [10] is “inactive”. Also, the Potency in [17] was 15.5 µM (active).

Regarding `Oc1ccc(Cc2ccccc2)cc1`, the Potency was 22.5 µM (active) in [18], 56.6 µM (active) in [7] and 20.8 µM (active) in assay [17]. For the same compound, the Potency result in [2], in assay [3], in assay [12], in assay [13], in assay [6] and in assay [14] was “inactive” each time. In addition, the compound was classed as inactive in assay [4] and in assay [11].

Regarding `CCCOc1ccc2nc(NC(=O)OC)[nH]c2c1`, the compound was classed as inactive in assay [1] and in assay [4]. Also, the Potency entry in [3], in assay [6], in assay [14], in assay [10] and in assay [17] was “inactive” in each case. Also, the Potency in assay [7] was 3.76 µM (active).
